PubChem BioAssay AID743314 (Broad Institute, 2014)
Potency and affinity values are given separately. Results filed as inconclusive are left out. Active and inactive are the calls of the source.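 How the source made its calls: active means fitted half-maximal concentration no higher than twice the top tested dose, in every repeat run; inconclusive means repeat runs disagree, poor fit, or flat partial inhibition; inactive means the rest.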

Molecular target: Endoplasmic reticulum aminopeptidase 1 (Homo sapiens) (UniProt Q9NZ08)
Experiment: ERAP1 aminopeptidase inhibitors, dose response, biochemical, cherry-pick, set 2, plate reader (AID 743314);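 further: 0% = neutral control wells and -100% = L-leucinethiol positive control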
Details: Recombinant ERAP1, Leu-AMC fluorescence, 60 min; series mostly up to 11 µM; activity change, negative = inhibition: at the top concentration

Chain of Endoplasmic reticulum aminopeptidase 1 (Homo sapiens) (Q9NZ08 whole entry, looked up): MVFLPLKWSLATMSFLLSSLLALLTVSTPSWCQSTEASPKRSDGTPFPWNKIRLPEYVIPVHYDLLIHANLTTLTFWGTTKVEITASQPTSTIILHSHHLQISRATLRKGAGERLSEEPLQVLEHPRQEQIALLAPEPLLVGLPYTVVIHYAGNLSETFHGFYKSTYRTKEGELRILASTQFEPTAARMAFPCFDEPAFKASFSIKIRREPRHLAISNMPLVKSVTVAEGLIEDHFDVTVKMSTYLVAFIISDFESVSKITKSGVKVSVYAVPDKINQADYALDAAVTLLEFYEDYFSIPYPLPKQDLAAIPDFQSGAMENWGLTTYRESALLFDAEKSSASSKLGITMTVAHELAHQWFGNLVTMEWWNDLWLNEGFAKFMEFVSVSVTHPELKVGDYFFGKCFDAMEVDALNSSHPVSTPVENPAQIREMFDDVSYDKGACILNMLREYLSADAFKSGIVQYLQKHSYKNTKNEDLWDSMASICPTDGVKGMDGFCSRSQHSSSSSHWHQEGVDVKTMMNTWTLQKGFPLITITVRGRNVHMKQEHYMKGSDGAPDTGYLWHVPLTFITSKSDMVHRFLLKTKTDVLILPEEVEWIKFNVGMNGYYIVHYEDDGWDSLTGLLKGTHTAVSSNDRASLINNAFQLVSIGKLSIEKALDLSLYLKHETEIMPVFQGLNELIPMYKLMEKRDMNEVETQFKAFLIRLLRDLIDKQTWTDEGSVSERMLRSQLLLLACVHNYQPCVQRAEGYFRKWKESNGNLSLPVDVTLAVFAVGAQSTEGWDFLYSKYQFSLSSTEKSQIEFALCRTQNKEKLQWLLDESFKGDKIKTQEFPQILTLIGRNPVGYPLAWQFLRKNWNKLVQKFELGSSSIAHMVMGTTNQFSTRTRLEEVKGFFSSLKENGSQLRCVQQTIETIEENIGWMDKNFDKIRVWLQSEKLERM

Activity change, negative = inhibition, inactive:
C[C@H]1CN([C@@H](C)CO)C(=O)Cc2cc(NC(=O)Nc3cccc4ccccc34)ccc2O[C@@H]1CN(C)Cc1ccc(C(=O)O)cc1 19.6%, COc1ccccc1-c1cccc(-c2nc(C(=O)Nc3nccs3)cc3c2[C@@H](CCO)N(C(=O)CC2CC2)C3)c1 -7.7%, CN(CC(=O)Nc1ccccc1C(F)(F)F)C(=O)CSc1nnc(-c2ccncc2)n1C 14.9%, O=C(O)c1cccc(NC(=O)c2ccccc2NC(=O)c2cccc([N+](=O)[O-])c2)c1 110% [at 5.6 µM], COCCN(C(=O)COC(=O)CNC(=O)c1cccs1)c1c(N)n(Cc2ccccc2)c(=O)[nH]c1=O -3.47%, Cc1ccc2nc3c(cc(C(=O)NCc4ccccc4)c(=N)n3CCCn3ccnc3)c(=O)n2c1 51.3%, CCn1cc(CN2CCCC(C(=O)Nc3ccc(-c4nc5ccccc5[nH]4)cc3)C2)c(C)n1 (stereo not drawn) 82.3%, COc1ccc(CN(C)C[C@H]2OCCCC[C@H](C)Oc3ccc(NS(=O)(=O)c4cccs4)cc3C(=O)N([C@H](C)CO)C[C@@H]2C)cc1 50.9%, CCCC#Cc1ccc(CC[C@H]2O[C@H]3CC[C@H](CO)O[C@H]3C[C@@H]2NC(=O)CN2CCOCC2)cc1 8.84%, Cn1c(CCC(=O)Nc2cc(S(C)(=O)=O)ccc2Cl)nc2cc(S(=O)(=O)N3CCOCC3)ccc21 -16.7%, CCCCCCc1c(C)c2ccc(OCC(=O)N[C@@H](Cc3ccccc3)C(=O)O)cc2oc1=O -9.93%, C[C@H]1CCCCO[C@H](CN(C)C)[C@@H](C)CN([C@@H](C)CO)C(=O)c2cc(NS(=O)(=O)c3ccc(Cl)cc3)ccc2O1 9.96%, Cc1cccc2sc(N(CCCN(C)C)C(=O)c3ccc4ncsc4c3)nc12 -4.43%, CCOc1ccccc1OCCCC(=O)Nc1ccc(S(=O)(=O)Nc2cc(C)nc(C)n2)cc1 9.91%, O=C(NCCN1CCCC1)[C@H]1[C@H](CO)[C@H]2Cn3c(cccc3=O)[C@@H]1N2C(=O)NC1CCCC1 25.1%, COc1ccc2c3c([nH]c2c1)[C@@H](CO)N(Cc1ccccc1)CC31CN(C)C1 -25.8%, CC(OC(=O)c1cc(=O)[nH]c2ccccc12)C(=O)Nc1ccccc1F (stereo not drawn) 3.54%, N#Cc1c(NC(=O)c2cccc(S(=O)(=O)Nc3ccc(C(=O)O)cc3)c2)sc2c1CCCC2 -7.29%, C[C@H](CO)N1C[C@H](C)[C@@H](CN(C)C(=O)Nc2ccccc2)Oc2ccc(NC(=O)c3ccncc3)cc2C1=O -11.5%, O=S(=O)(O)c1ccc(N2N=C(c3ccccc3)CC2c2ccccc2)cc1 (stereo not drawn) 162%, O=C(CC1CC1)N1[C@H](CO)[C@@H](c2ccccc2)C12CN(Cc1cc(F)ccc1F)C2 12.9%, COc1ccc(CN(C)C[C@@H]2Oc3ccc(NS(=O)(=O)c4ccc(C)cc4)cc3C(=O)N([C@@H](C)CO)C[C@@H]2C)cc1 8.81%, CCN(CC)C(=O)c1ncn(C)c1C(=O)N(CC)CC 5.06%, Cc1cc(S(=O)(=O)c2cc3ccc(O)c(C)c3oc2=O)ccc1F -4.67%, Cc1ccc(NC(=O)C(C)OC(=O)C2CC3CCCC(C2)C3=O)cc1S(=O)(=O)N1CCOCC1 (stereo not drawn) 3.8%, COc1ccc(S(=O)(=O)N[C@@H]2C=C[C@H](CC(=O)NCc3ccccc3F)O[C@@H]2CO)cc1 20.6%, O=C(CC1CC1)N1[C@@H](CO)[C@@H](c2ccccc2)C12CN(Cc1cc(F)ccc1F)C2 14%, C[C@@H]1CCCCO[C@@H](CN(C)C)[C@H](C)CN([C@@H](C)CO)C(=O)c2cc(NS(=O)(=O)c3ccc(Cl)cc3)ccc2O1 22.3%, C[C@@H]1CN([C@H](C)CO)C(=O)c2cc(NC(=O)C3CC3)ccc2O[C@H]1CN(C)Cc1ccncc1 26.1% [at 2.6 µM], O=c1cc(CN2CCN(Cc3ccccc3)CC2)c2ccc(O)cc2o1 273%, COc1ccc2c3c(n(C)c2c1)[C@H](CO)N(C)CC31CN(C(=O)c2cccnc2)C1 21.1%, COc1ccc(CN(C)C[C@@H]2OCCCC[C@H](C)Oc3ccc(NS(=O)(=O)c4cccs4)cc3C(=O)N([C@H](C)CO)C[C@H]2C)cc1 20% [at 10 µM], COc1ccc(CN(C)C[C@H]2OCCCC[C@H](C)Oc3ccc(NC(=O)Nc4ccc(F)cc4)cc3C(=O)N([C@@H](C)CO)C[C@@H]2C)cc1 12.2%, COc1ccc(CN(C)C[C@H]2OCCCC[C@H](C)Oc3ccc(NS(=O)(=O)c4cccs4)cc3C(=O)N([C@@H](C)CO)C[C@@H]2C)cc1 38.5%, COc1ccc(CN(C)C[C@H]2Oc3c(NC(=O)NC4CCCCC4)cccc3C(=O)N([C@@H](C)CO)C[C@@H]2C)cc1 13.4%, COc1ccc(CN(C)C[C@H]2OCCCC[C@@H](C)Oc3ccc(NS(=O)(=O)c4cccs4)cc3C(=O)N([C@H](C)CO)C[C@@H]2C)cc1 42.7%, N#Cc1ccc(-c2ccc([C@H]3[C@H](CO)N4C(=O)CN(C(=O)C5CC5)C[C@@H]34)cc2)cc1 22.1%, COc1ccc(CN(C)C[C@@H]2OCCCC[C@H](C)Oc3ccc(NS(=O)(=O)c4cccs4)cc3C(=O)N([C@H](C)CO)C[C@@H]2C)cc1 48.1%
